According to PubChem BioAssay (NCI):
Values joined by “and” are separate entries in the source; they are usually repeats but may differ in a detail not shown here. Identical values can stand only once. Compounds without any hit were thinned out: in the full panel of roughly 79,000, 15% have a hit. Unmarked numbers belong to inactive results. Active and inactive are the calls of the source. No stated cut-off is given here; in the data, active means growth inhibition above about 70%; inactive means the rest.

Experiments:
[1] = NCI Yeast Anticancer Drug Screen. Data for the rad50 strain (AID 155);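 further: 0% = growth of vehicle-only cultures of the same strain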; conditions: S. cerevisiae rad50 strain growth inhibition; at 50.0 µM; stronger effect = higher value
How it was run: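 Relative growth inhibition (compound vs vehicle) was measured in yeast with a defined repair-gene alteration.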

[2] = NCI Yeast Anticancer Drug Screen. Data for the mec2-1 strain (AID 157); conditions: S. cerevisiae mec2-1 strain, at 50.0 µM, stronger effect = higher value
How it was run: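 Yeast mec2-1 mutant treated with compound. Readout: growth inhibition vs vehicle controls.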

[3] = NCI Yeast Anticancer Drug Screen. Data for the sgs1 mgt1 strain (AID 161);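 further: 0% = growth of cultures given vehicle only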; conditions: S. cerevisiae sgs1 mgt1 strain, at 50.0 µM, stronger effect = higher value
How it was run: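 Test agents were incubated with a DNA-repair-mutant yeast strain. Growth was then read and compared against vehicle-treated controls.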

[4] = NCI Yeast Anticancer Drug Screen. Data for the cln2 rad14 strain (AID 165);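 further: 0% = growth equal to vehicle treated cultures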; conditions: S. cerevisiae cln2 rad14 strain, at 50.0 µM, stronger effect = higher value
How it was run: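 cln2 rad14 yeast strain; compound exposure; growth inhibition read vs vehicle controls.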

[5] = NCI Yeast Anticancer Drug Screen. Data for the bub3 strain (AID 167); conditions: S. cerevisiae bub3 mutant strain, at 50.0 µM, stronger effect = higher value
How it was run: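 Screening used yeast with an engineered genetic alteration affecting cell cycle control. Compound-exposed cultures were compared with vehicle cultures, and reduced growth was taken as inhibition.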

[6] = NCI Yeast Anticancer Drug Screen. Data for the mlh1 rad18 strain (AID 175); conditions: S. cerevisiae mlh1 rad18 strain growth inhibition; at 50.0 µM; stronger effect = higher value
How it was run: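 Yeast w/ defined DNA-repair lesions; compound exposure; growth vs vehicle controls → % inhibition.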

| SMILES | growth inhibition [1] | growth inhibition [2] | growth inhibition [3] | growth inhibition [4] | growth inhibition [5] | growth inhibition [6] |
| --- | --- | --- | --- | --- | --- | --- |
| CC1CN(C2CCCCC2)CO1 (stereo not drawn) | -0.6% | -30.8% | 0.8% | -10.8% | -20.5% | -32.2% |
| [Cl][Cd][Cl] | 54.5% | 25.5% | 2.6% | 35.5% | 13.2% | 2.15% |
| CCCCCCCCCCC[CH2][Hg][CH2]CCCCCCCCCCC | 9.8% | -1.05% | 4% | -4.65% | 4.55% | -4.3% |
| CC(C)OC(=O)C(C)Br (stereo not drawn) | -0.1% | -3.05% | -8.35% | 3% | 3.1% | 1.15% |
| COc1cc(C2c3cc4c(cc3OC(NNS(=O)(=O)c3ccc(C)cc3)C2C)OCO4)cc(OC)c1O (stereo not drawn) | -3.5% | -7.8% | -15.8% | 0.15% | -12.5% | 1.6% |
| COc1cccc(C=C2C(=O)NC(=S)NC2=O)c1O | -8.95% | -12.6% | -4.35% | 15.7% | -2.25% | 26.6% |
| C[P+](CCl)(CCl)CCl | 5.45% | -6.45% | -11.7% | -7.3% | -7.6% | -10% |
| O=[N+]([O-])c1ncc[nH]1 | 6.75% | -19.7% | 11.6% | 3.1% | 8.2% | 14.9% |
| N#C[S-].N#C[S-].[Au+3].[Au+3].[CH3-].[CH3-].[CH3-].[CH3-] | 51.4% | 11% | 61.5% | 33.4% | 12.5% | 53.5% |
| O=C1CCC(=O)N1[N+](=O)[O-] | -17.2% | -10.2% | -18.8% | 2.95% | -2.45% | -16% |
| CCCC1(CCS)C(=O)NC(=O)NC1=O | -12.9% | -33.7% | -13.3% | 5.25% | 2.3% | 9.15% |
| NC(=O)c1c([N+](=O)[O-])ccc(N(CCCl)CCCl)c1[N+](=O)[O-] | -5.1% | 1.25% | -12.9% | 4.75% | -5% | -6.05% |
| CC(=O)OC1CC(OC2C(O)CC(OC3C(O)CC(OC4CCC5(C)C(CCC6C5CC(O)C5(C)C(C7=CC(=O)OC7)CCC65O)C4)OC3C)OC2C)OC(C)C1OC1OC(CO)C(O)C(O)C1O (stereo not drawn) | 6.05% | -15.4% | -25.1% | 5% | 5.7% | 10.6% |
| NP(=S)(Oc1ccc(Cl)cc1)Oc1ccc(Cl)cc1 | 96.8% (active) | 65.1% | 97.7% (active) | 60.7% | 49.3% | 91.5% (active) |
| CCOC(=O)/C(=C\c1ccc(OC)cc1)[Se]c1ccccc1 | 50% | -11% | 39.5% | 13.8% | 44.6% | 59.9% |
| COc1cc([N+](=O)[O-])ccc1[As](=O)(O)O | 0% | -4.1% | 8.95% | -63.5% | 10.7% | -1.05% |
| O=C(O)Cc1ccc([N+](=O)[O-])cc1[N+](=O)[O-] | 3.55% | -13.6% | -7.25% | -27.2% | 0.05% | -2.6% |
| CC(=O)OCC1OC(OC(C)=O)C(N(CCCl)CCCl)C(OC(C)=O)C1OC(C)=O (stereo not drawn) | 2.2% | 7% | 6.75% | 23.9% | -2.25% | -33.6% |
| CSc1nsc(-c2ccccc2)[s+]1 | 13% | -11.6% | 2.95% | -74.5% | -9.2% | 18% |

| SMILES | growth inhibition [1] | growth inhibition [2] | growth inhibition [3] | growth inhibition [4] | growth inhibition [5] | growth inhibition [6] |
| --- | --- | --- | --- | --- | --- | --- |
| O=C(O)CCCC1CCCCC1.[Ni] | -6.95% | 14.8% | -2.1% | 16% | -10.8% | -18.6% |
| CCOC(=O)Cc1ccccc1 | 24.1% | -5.85% | -1.95% | -2.05% | 9.25% | 23.8% |
| CC(C)=C(OP1(=S)OCCN1C)C(C)(C)C(=O)N(C)C (stereo not drawn) | -2.6% | -3.65% | -1.9% | 12.8% | 11.9% | 4.45% |
| CC(C)CC1N=C(N(C)N=O)OP1(=O)NNc1ncccn1 (stereo not drawn) | -5.5% | -14.9% | -15.4% | 6.65% | 13.8% | 13.9% |
| C=CC[As](=O)(O)c1ccccc1Cl | 96% (active) | 99.5% (active) | 99.5% (active) | 84.2% (active) | 98.3% (active) | 99% (active) |
| CC1(C)OC2(C)CCC1C(O)C2N1CCCCC1 (stereo not drawn) | -29.6% | -4.15% | -13.4% | 0.75% | -1% | -8.6% |
| O=C1CCP(c2ccccc2)(c2ccccc2)(c2ccccc2)O1 | 34.9% | 11.8% | 23.1% | 25.7% | 14.3% | 7% |
| CCOc1ccc(OCC)c(C(O)C(C)NC(C)C)c1 (stereo not drawn) | -0.55% | 9.1% | 6% | 0.1% | -3.6% | -10.2% |
| CCc1ccc(CCN2CCCCC2)nc1 | -24.6% | -21.4% | -21.4% | 6.75% | -15.5% | -1.6% |
| CC(=O)O.CC(=O)O.CC(=O)O.CC(=O)O.[Cu].[Cu] | 36.9% | 20.2% | 56.5% | -53.6% | 26.9% | 40.8% |
| O=C1[C@@H]2[C@H](C(=O)N1c1ccccc1)[C@H]1CC[C@H]2N1C(=O)c1ccccc1 | 18.9% | 17.4% | 2.2% | 2.75% | 13.2% | 6.5% |
| CC(=O)[O-].CC(=O)[O-].CC(=O)[O-].CC(=O)[O-].[Mo+2].[Mo+2] | -6.5% | 2.1% | 0.1% | 3.25% | 1.85% | 5.6% |
| CN1C[C@H]2[C@@H](C1=O)[C@H](c1ccccc1)ON2C | -16.4% | -55.2% | -34% | 13.6% | 5.85% | -1.85% |
| NC(CCl)=NC1CN2CCC1CC2 (stereo not drawn) | -22.5% | -20.4% | -13.2% | 5.9% | -32.1% | -7.15% |
| O=C([O-])C[SH2+].[Co+3].[NH-]CC[NH-].[NH-]CC[NH-].[O-][Cl+3]([O-])([O-])O | 7.4% | 20.1% | 14.3% | -16.6% | 17.4% | 20.4% |
| O=[N+]([O-])c1ccc(/C=C/C=C\c2ccc(S(=O)(=O)F)cc2Cl)cc1 | 2.55% | 25.2% | 16% | 1.85% | 10.2% | 16.3% |
| O=Cc1cn(CCCCCCCCCCCCn2cc(C=O)c3ccccc32)c2ccccc12 | -2.75% | -10.8% | 0.25% | -5.55% | 7.35% | -12.8% |
| CCN(CC)CCn1ncc2c(N)ncnc21 | -0.25% | -9% | -26.4% | -19.6% | -22.8% | -1.15% |
| NC(CCP(=O)(O)O)C(=O)O (stereo not drawn) | 1.1% and -34.8% | -3.5% and -15.6% | -5.6% and -33.7% | -3.25% and 6.1% | 7.7% and -23.5% | -5.75% and -18.1% |
